“And” between values parts separate entries of the source, which are not always exact repeats. Identical values can stand only once. Where a structure was tested more than once in an assay, its records may differ in their call. The source made the active and inactive calls. How the source made its calls: active means hit-call score of the fitted dose curve at least 0.9, where 1 is the maximum; inactive means score below 0.9.
Tests used:
[1] = ATG_GLI_CIS: Attagene CIS-FACTORIAL HepG2 Assay for human Zinc Finger Protein GLI1 (AID 2282945); conditions: HepG2, Attagene cis-factorial reporter mRNA, GLI element; actives raise or lower the signal
Procedure, shortened: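 Bidirectional curve fits relative to DMSO, using reporter mRNA levels from RT-PCR plus capillary electrophoresis. Cells were HepG2 transiently carrying cis-regulated reporter constructs, harvested 24 h after dosing.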

[2] = target: Bile acid receptor (Homo sapiens) (UniProt Q96RI1); test: ATG_IR1_CIS: Attagene CIS-FACTORIAL HepG2 Assay for human Nuclear Receptor Subfamily 1 Group H Member 4 (NR1H4), IR1 submotif (AID 2282946); conditions: IR1 reporter transcription, actives raise or lower the signal
Procedure, shortened: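 HepG2 cells transiently transfected with multiplexed cis-element reporter units read endogenous transcription factor activity. After 24 h compound exposure, reporter mRNA was quantified by RT-PCR, fluorescent labelling, HpaI digestion and capillary electrophoresis; bidirectional fitting versus DMSO baseline.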

[3] = ATG_GRE_CIS: Attagene CIS-FACTORIAL HepG2 Assay for human Glucocorticoid Response Elements (GRE) (AID 2282947); conditions: HepG2 GRE cis-reporter, Attagene multiplex mRNA; actives raise or lower the signal
Procedure, shortened: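 Reporter transcripts read by RT-PCR with capillary electrophoresis fluorescence after a 24 h chemical exposure of HepG2 cells transiently transfected with multiple cis-element reporter units. Gain or loss fitted against DMSO.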

[4] = ATG_ISRE_CIS: Attagene CIS-FACTORIAL HepG2 Assay for human Interferon Regulatory Factor 1 (IRF1) binding to an Interferon-Stimulated Response Element (ISRE) (AID 2282948); conditions: HepG2 ISRE cis-reporter (Attagene), mRNA transcription readout; actives raise or lower the signal
Procedure, shortened: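 Endogenous transcription factor activity read as reporter transcript abundance via RT-PCR and capillary electrophoresis. HepG2 cells transiently transfected, 24 h chemical exposure. Gain or loss fitted against DMSO baseline.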

[5] = ATG_M_32_CIS: Attagene CIS-FACTORIAL HepG2 Assay for M32 Transcription Factor (Internal Marker) (AID 2282949); conditions: HepG2 Attagene cis-factorial M32 reporter, mRNA; actives raise or lower the signal;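 further: background control marker of the multiplexed CIS panel rather than a real target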
Procedure, shortened: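 HepG2 human liver cells transiently transfected with cis-promoter-driven multiple reporter transcription units, dosed 24 h. Reporter mRNA quantified by RT-PCR, FAM-labelled primer extension, HpaI digest and capillary electrophoresis; bidirectional fit versus DMSO baseline.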

[6] = ATG_M_06_CIS: Attagene CIS-FACTORIAL HepG2 Assay for M06 Transcription Factor (Internal Marker) (AID 2282950); conditions: HepG2 Attagene CIS-FACTORIAL M06 internal marker reporter; actives raise or lower the signal
Procedure, shortened: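 Measured 24 h post-dosing in transiently transfected HepG2 cells, this internal-marker endpoint reports reporter mRNA via RT-PCR with fluorescent primer extension and capillary electrophoresis. DMSO served as negative control and baseline for bidirectional fitting.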

[7] = target: Hypoxia-inducible factor 1-alpha (Homo sapiens) (UniProt Q16665); test: ATG_HIF1a_CIS: Attagene CIS-FACTORIAL HepG2 Assay for human Hypoxia Inducible Factor 1 (HIF1A) (AID 2282951); conditions: HepG2 Attagene cis-factorial HIF1a reporter transcription; actives raise or lower the signal
Procedure, shortened: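 Dosed 24 h, transfected HepG2 cells yielded total RNA whose reporter transcripts were RT-PCR-amplified and sized by capillary electrophoresis using fluorescent labelling; DMSO defined baseline, with gain and loss of signal both fitted.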

[8] = target: Hepatocyte nuclear factor 6 (Homo sapiens) (UniProt Q9UBC0); test: ATG_HNF6_CIS: Attagene CIS-FACTORIAL HepG2 Assay for human Hepatocyte Nuclear Factor 6 (HNF6) (AID 2282952); conditions: HepG2 Attagene cis-factorial HNF6 reporter transcription; actives raise or lower the signal
Procedure, shortened: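 Endogenous transcription factor activity in human HepG2 liver cells was captured through cis-regulated reporter constructs. After 24 h treatment, reporter mRNA was measured by RT-PCR with capillary electrophoresis, and activity was fitted in both directions relative to DMSO.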

[9] = target: Heat shock factor protein 1 (Homo sapiens) (UniProt Q00613); test: ATG_HSE_CIS: Attagene CIS-FACTORIAL HepG2 Assay for human Heat Shock Transcription Factor 1 (HSE) (AID 2282953); conditions: HepG2 HSE cis-reporter, Attagene RNA transcription; actives raise or lower the signal
Procedure, shortened: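 Reporter mRNA induction in HepG2 is measured 24 h after dosing, using transiently transfected multiplexed cis-regulated reporter units. Signal comes from capillary electrophoresis of labelled RT-PCR products, with DMSO as negative control.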

[10] = ATG_MRE_CIS: Attagene CIS-FACTORIAL HepG2 Assay for human Metal Responsive Element (MRE) (AID 2282954); conditions: HepG2 MRE cis-reporter transcription, Attagene multiplex; actives raise or lower the signal
Procedure, shortened: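 Endogenous MRE-dependent transcription read as reporter mRNA in transiently transfected human HepG2 cells at 24 h. RNA reverse-transcribed, PCR-amplified, labelled and resolved by capillary electrophoresis; gain or loss relative to DMSO.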

[11] = ATG_PBREM_CIS: Attagene CIS-FACTORIAL HepG2 Assay for human Phenobarbital-responsive Enhancer Module (PBREM) (AID 2282955); conditions: HepG2 PBREM cis-reporter, Attagene multiplexed transcription; actives raise or lower the signal
Procedure, shortened: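 Transfected liver-derived HepG2 cells exposed 24 h; PBREM reporter transcript quantified via RT-PCR and capillary electrophoresis, with activity in either direction referenced to DMSO.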

[12] = target: Paired box protein Pax-6 (Homo sapiens) (UniProt P26367); test: ATG_Pax6_CIS: Attagene CIS-FACTORIAL HepG2 Assay for human Paired Box 6 (PAX6) (AID 2282956); conditions: HepG2 CIS-FACTORIAL PAX6 reporter transcription, RNA readout; actives raise or lower the signal
Procedure, shortened: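 Read-out is reporter transcript level, measured by RT-PCR with fluorescent primer extension and capillary electrophoresis after 24 h dosing of transfected HepG2 cells. Activity in either direction fitted relative to DMSO control.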

[13] = ATG_PXRE_CIS: Attagene CIS-FACTORIAL HepG2 Assay for human Pregnane X Receptor Element (PXRE) (AID 2282957); conditions: HepG2 Attagene CIS-FACTORIAL PXRE reporter, mRNA; actives raise or lower the signal
Procedure, shortened: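 Endogenous transcription factor activity in HepG2 was gauged through induction of reporter mRNA driven by a cis-regulating promoter element, sampled 24 h post-treatment. Activity was fitted in both directions against DMSO negative control.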

[14] = ATG_PPRE_CIS: Attagene CIS-FACTORIAL HepG2 Assay for human Peroxisome Proliferator-activated Response Element (PPRE) (AID 2282958); conditions: HepG2 PPRE cis-element reporter, Attagene transcription factor profiling; actives raise or lower the signal
Procedure, shortened: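 Measured endpoint: PPRE-controlled reporter mRNA, detected by RT-PCR and capillary electrophoresis fluorescence, from transiently transfected HepG2 cells 24 h after dosing. Curves fitted in both directions using DMSO baseline.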

[15] = ATG_RORE_CIS: Attagene CIS-FACTORIAL HepG2 Assay for human RAR-related Orphan Receptor Element (RORE) (AID 2282959); conditions: HepG2 Attagene cis-factorial RORE reporter, mRNA; actives raise or lower the signal
Procedure, shortened: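 Transiently transfected HepG2 reporter cells were treated 24 h. Reporter transcripts were detected by RT-PCR and capillary electrophoresis, with bidirectional fitting against DMSO.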

[16] = ATG_Sox_CIS: Attagene CIS-FACTORIAL HepG2 Assay for human SRY-box transcription factor (SOX) (AID 2282960); conditions: HepG2 Attagene cis-factorial SOX reporter, mRNA; actives raise or lower the signal
Procedure, shortened: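 Gain- or loss-of-signal endpoint, fitted bidirectionally with DMSO as negative control. Based on reporter mRNA from transfected HepG2 cells harvested 24 h post-treatment and quantified via RT-PCR and capillary electrophoresis.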

[17] = target: Transcription factor Sp1 (Homo sapiens) (UniProt P08047); test: ATG_Sp1_CIS: Attagene CIS-FACTORIAL HepG2 Assay for human Specificity Protein 1 (Sp1) (AID 2282961); conditions: HepG2 Sp1 cis-reporter transcription, actives raise or lower the signal
Procedure, shortened: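 Endpoint reflects endogenous Sp1 transcriptional activity, not an exogenous fusion protein: HepG2 cells with transfected cis-regulated reporters, 24 h dosing, RT-PCR/capillary electrophoresis mRNA read-out, DMSO-normalised bidirectional fit.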

[18] = ATG_SREBP_CIS: Attagene CIS-FACTORIAL HepG2 Assay for human Sterol Regulatory Element Binding (SREBP) (AID 2282962); conditions: HepG2 Attagene cis-factorial SREBP reporter, mRNA; actives raise or lower the signal
Procedure, shortened: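 Endogenous SREBP activity read as cis-element-driven reporter transcript in transiently transfected HepG2, 24 h post-dosing; quantified via RT-PCR plus capillary electrophoresis of fluorescent fragments. Gain or loss of signal fitted relative to DMSO baseline.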

[19] = target: Signal transducer and activator of transcription 3 (Homo sapiens) (UniProt P40763); test: ATG_STAT3_CIS: Attagene CIS-FACTORIAL HepG2 Assay for human Signal Transducer and Activator of Transcription 3 (STAT3) (AID 2282963); conditions: HepG2, Attagene cis-factorial STAT3 reporter transcription; actives raise or lower the signal
Procedure, shortened: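 Readout is reporter transcript quantified by RT-PCR and capillary electrophoresis, with 6-FAM primer extension and HpaI digestion. Total RNA is taken 24 h after dosing transiently transfected HepG2 carrying cis-regulated reporter units. Bidirectional fit against DMSO.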

[20] = ATG_TA_CIS: Attagene CIS-FACTORIAL HepG2 Assay for human TA Basal Promoter (AID 2282964); conditions: HepG2 Attagene CIS-factorial TA basal promoter reporter; actives raise or lower the signal
Procedure, shortened: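 Cis-factorial format in HepG2: reporters report endogenous factors, not chimeric Gal4 fusions. After 24 h treatment, reporter transcripts were measured by RT-PCR-capillary electrophoresis fluorescence, analysed bidirectionally versus DMSO.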

Measured: AC50

Bile acid receptor (Homo sapiens), sequence (Q96RI1 whole entry, looked up): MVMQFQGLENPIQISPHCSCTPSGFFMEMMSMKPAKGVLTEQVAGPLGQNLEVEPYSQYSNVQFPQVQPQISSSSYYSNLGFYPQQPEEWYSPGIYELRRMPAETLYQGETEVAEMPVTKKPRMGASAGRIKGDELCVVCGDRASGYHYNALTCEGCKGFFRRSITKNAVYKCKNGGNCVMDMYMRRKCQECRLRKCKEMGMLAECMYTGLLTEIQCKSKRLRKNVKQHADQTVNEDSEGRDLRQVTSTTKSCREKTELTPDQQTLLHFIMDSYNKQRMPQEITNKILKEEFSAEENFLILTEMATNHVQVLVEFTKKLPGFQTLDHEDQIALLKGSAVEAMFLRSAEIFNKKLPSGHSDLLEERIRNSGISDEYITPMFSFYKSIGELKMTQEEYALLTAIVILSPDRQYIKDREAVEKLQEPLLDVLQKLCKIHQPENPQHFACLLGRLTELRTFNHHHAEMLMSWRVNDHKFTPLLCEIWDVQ
Hepatocyte nuclear factor 6 (Homo sapiens), sequence (Q9UBC0 whole entry, looked up): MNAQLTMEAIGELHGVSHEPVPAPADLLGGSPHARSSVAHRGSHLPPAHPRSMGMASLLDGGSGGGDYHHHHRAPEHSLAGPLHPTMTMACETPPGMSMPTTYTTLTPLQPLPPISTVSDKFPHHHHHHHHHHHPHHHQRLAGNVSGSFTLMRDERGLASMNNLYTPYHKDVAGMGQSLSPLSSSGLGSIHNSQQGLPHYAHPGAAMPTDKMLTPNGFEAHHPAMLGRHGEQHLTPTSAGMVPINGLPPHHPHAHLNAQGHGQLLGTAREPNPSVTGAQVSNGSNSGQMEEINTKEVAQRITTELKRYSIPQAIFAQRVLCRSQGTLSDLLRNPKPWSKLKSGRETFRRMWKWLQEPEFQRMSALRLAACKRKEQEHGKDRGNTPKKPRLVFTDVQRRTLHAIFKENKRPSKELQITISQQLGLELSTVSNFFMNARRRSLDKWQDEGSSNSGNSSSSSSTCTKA
Transcription factor Sp1 (Homo sapiens), sequence (P08047 whole entry, looked up, the tested form may be a part): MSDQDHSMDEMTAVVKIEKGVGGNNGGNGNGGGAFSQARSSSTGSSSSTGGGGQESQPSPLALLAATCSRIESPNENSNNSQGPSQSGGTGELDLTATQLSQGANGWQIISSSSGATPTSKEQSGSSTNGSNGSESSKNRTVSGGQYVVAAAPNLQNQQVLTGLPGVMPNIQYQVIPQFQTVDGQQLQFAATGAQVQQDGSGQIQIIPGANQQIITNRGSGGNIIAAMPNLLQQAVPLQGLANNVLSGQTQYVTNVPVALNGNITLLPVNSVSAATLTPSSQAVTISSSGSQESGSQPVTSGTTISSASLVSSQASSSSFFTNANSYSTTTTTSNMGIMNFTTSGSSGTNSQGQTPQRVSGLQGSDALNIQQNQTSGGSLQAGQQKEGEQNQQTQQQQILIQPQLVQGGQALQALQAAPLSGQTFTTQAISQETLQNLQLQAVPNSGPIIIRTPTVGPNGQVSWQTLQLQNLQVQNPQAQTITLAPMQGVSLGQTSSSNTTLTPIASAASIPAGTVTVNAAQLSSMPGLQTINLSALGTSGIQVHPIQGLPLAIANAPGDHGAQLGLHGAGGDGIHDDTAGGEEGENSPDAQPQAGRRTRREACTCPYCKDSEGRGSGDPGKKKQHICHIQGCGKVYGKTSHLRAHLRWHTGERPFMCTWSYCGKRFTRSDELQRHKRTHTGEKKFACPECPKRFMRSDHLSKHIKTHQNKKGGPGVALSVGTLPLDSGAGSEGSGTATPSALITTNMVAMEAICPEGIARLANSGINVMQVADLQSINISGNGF
Paired box protein Pax-6 (Homo sapiens), sequence (P26367 whole entry, looked up): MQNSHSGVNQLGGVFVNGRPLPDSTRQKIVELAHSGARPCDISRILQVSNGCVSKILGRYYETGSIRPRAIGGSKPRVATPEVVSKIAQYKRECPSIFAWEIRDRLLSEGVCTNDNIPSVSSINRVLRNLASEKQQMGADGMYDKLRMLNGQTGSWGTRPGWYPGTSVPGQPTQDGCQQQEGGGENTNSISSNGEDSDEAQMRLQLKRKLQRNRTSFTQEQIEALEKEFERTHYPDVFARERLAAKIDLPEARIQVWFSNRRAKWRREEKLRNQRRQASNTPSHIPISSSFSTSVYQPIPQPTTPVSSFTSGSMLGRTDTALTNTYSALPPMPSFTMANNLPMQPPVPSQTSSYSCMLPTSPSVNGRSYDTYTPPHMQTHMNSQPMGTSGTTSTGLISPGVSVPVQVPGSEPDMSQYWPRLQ
Signal transducer and activator of transcription 3 (Homo sapiens), sequence (P40763 whole entry, looked up): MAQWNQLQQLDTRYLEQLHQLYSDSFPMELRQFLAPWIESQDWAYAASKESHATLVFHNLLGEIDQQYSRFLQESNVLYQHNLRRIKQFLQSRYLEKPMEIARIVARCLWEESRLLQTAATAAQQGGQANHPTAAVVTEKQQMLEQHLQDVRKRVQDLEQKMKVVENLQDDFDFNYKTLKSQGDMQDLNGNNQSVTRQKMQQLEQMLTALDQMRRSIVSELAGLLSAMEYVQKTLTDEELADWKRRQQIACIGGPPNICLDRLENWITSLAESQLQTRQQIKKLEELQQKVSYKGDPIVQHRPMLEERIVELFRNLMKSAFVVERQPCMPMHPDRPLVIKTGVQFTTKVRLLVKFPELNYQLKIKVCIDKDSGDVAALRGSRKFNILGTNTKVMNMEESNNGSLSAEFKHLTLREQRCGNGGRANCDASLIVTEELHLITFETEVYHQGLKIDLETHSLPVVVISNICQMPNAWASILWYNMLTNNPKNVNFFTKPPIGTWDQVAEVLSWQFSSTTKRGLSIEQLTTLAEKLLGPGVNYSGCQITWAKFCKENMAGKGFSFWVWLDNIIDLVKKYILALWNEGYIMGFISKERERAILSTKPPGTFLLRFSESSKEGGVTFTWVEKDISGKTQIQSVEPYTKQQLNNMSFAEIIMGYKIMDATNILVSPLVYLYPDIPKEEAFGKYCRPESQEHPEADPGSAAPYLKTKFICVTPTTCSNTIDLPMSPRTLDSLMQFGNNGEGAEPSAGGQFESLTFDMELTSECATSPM
Heat shock factor protein 1 (Homo sapiens), sequence (Q00613 whole entry, looked up): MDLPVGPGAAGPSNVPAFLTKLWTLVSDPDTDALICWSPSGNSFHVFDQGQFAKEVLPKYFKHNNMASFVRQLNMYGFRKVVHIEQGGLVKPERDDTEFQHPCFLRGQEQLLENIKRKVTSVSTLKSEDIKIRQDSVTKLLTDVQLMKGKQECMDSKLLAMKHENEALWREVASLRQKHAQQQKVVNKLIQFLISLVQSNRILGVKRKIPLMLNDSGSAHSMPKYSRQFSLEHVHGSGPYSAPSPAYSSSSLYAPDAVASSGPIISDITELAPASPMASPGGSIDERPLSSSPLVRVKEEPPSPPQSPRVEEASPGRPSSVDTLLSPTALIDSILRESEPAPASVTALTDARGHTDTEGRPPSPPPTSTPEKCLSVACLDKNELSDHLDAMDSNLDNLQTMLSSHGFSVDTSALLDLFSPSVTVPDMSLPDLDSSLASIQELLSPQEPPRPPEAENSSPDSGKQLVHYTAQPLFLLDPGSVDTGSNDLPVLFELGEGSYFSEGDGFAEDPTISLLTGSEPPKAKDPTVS
Hypoxia-inducible factor 1-alpha (Homo sapiens), sequence (Q16665 whole entry, looked up): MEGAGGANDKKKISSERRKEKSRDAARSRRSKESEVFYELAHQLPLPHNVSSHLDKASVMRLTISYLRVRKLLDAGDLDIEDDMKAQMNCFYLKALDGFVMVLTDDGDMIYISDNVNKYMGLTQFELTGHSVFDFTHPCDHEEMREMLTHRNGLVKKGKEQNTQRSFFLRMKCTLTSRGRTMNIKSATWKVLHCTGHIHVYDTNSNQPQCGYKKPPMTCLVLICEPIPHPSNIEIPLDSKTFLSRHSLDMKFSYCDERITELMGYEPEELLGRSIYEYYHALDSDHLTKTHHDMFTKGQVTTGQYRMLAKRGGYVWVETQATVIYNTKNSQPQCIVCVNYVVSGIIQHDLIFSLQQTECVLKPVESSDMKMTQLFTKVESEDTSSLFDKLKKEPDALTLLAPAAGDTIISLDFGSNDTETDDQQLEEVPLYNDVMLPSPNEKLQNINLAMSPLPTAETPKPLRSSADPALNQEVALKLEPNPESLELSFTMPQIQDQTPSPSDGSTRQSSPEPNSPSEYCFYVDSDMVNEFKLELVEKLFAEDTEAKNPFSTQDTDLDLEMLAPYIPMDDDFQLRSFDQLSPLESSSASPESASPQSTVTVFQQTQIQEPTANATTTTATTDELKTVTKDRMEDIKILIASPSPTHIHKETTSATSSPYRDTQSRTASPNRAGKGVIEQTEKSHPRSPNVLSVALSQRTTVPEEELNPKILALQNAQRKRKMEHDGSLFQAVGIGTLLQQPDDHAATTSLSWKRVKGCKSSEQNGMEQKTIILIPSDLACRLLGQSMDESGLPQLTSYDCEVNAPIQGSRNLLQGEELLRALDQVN

C[C@]12C[C@H](O)[C@H]3[C@@H](CCC4=CC(=O)CC[C@@]43C)[C@@H]1CC[C@@H]2C(=O)CO
active: [3] 26.6 µM | [7] 55.9 µM | [13] 32.7 µM [middle of 4 runs]
inactive: [1] | [2] | [3] | [4] | [5] | [6] | [7] | [8] | [9] | [10] | [11] | [12] | [14] | [15] | [16] | [17] | [18] | [19] | [20]

CC(C)CCCCCCc1ccc(O)cc1
active: [2] 17.9 µM | [4] 18.4 µM and 13.7 µM | [5] 18 µM and 17.2 µM | [9] 15.3 µM and 19.9 µM and 17 µM | [10] 16.3 µM and 17.6 µM | [11] 15.8 µM | [12] 17.9 µM and 20.8 µM and 19.9 µM | [13] 2.88 µM [middle of 4 runs] | [14] 11.1 µM | [16] 17.8 µM and 17.5 µM | [17] 19.4 µM and 16.2 µM | [18] 20.2 µM | [20] 20.3 µM
inactive: [2] | [3] | [4] | [5] | [6] | [7] | [8] | [9] | [10] | [11] | [12] | [14] | [15] | [16] | [17] | [18] | [19] | [20]

Reference: PubChem BioAssay (EPA / NIEHS)
